# The whole screen tested about 310,000 compounds, of which about 2,200 (0.71%) showed an effect of 50% or more. The effect is printed as a negative number. Only a selection was taken, and strong results are over-represented in it overall.
# Target: human ether-à-go-go-related gene (hERG) potassium channel (human, UniProt Q12809)
# Experiment: primary screen, population patch clamp on CHO cells stably expressing hERG; higher = less effect of the substance
# Chain of human ether-à-go-go-related gene (hERG) potassium channel (Q12809 whole entry, looked up): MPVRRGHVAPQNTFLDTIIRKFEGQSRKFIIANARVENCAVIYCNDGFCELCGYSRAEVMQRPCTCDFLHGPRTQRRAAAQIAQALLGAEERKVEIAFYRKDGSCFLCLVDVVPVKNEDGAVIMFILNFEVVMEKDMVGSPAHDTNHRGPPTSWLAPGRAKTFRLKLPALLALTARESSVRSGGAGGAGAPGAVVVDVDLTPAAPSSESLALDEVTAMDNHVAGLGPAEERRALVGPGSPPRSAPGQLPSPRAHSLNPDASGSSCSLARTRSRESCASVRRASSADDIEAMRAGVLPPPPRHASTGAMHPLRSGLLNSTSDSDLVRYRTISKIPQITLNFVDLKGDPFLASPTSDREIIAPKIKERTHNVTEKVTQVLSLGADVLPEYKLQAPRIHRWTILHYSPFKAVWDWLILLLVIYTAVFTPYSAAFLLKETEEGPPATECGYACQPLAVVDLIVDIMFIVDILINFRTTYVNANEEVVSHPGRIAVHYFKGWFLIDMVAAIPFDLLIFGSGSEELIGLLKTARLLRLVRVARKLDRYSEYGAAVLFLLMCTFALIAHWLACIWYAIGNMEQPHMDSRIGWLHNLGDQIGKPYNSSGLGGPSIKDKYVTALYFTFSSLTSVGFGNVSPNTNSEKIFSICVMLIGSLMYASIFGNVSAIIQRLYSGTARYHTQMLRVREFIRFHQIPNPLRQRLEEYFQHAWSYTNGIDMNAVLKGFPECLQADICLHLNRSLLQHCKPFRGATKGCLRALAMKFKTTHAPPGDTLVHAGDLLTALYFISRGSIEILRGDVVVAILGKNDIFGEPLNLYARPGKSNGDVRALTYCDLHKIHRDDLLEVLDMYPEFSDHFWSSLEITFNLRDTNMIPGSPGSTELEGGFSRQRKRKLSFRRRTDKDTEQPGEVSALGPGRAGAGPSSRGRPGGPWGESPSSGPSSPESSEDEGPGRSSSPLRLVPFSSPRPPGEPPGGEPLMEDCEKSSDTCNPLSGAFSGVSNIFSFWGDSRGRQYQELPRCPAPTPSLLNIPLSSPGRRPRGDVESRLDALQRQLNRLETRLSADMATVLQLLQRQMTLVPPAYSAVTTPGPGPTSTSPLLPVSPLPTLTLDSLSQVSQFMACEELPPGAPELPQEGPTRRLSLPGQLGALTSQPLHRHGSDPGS
row,SMILES,"hERG current change (%, negative = inhibition) at 1uM [%]"
1,CSc1ccccc1OCc1cc(C(=O)NCC(C)(C)N2CCOCC2)no1,-72.2
2,O=C(/C=C/Nc1ccc(F)cc1F)c1cccs1,18.4
3,CC(C)c1csc(CN2CCN(Cc3ccc(F)cc3)C(CCO)C2)n1 (centres unmarked),-4.26
4,O=C(COc1ccccc1)N1CCN(C(=O)c2ccc([N+](=O)[O-])cc2)CC1,-19
5,O=C(CCc1nc2ccccc2c(=O)[nH]1)N1CCN(C/C=C/c2ccccc2)CC1,-12.3
6,CCOc1ccc(-c2nc(CN3CCCC(C(=O)N4CCOCC4)C3)c(C)o2)cc1 (centres unmarked),-5.79
7,COc1ccccc1CN1CCC(n2nccc2NC(=O)CCCc2ccccc2)CC1,-42.7
8,CCNC(=O)C1(c2ccccc2)CCCC1,5.42
9,O=C(c1cccc(C(F)(F)F)c1)N1CCCC1,8.42
10,COc1ccc(/C=N/N2CCN(C3c4ccccc4-c4ccccc43)CC2)cc1OC,12.9
11,COc1ccc(CCNC(=O)c2[nH]c(C)c(C(C)=O)c2C)cc1,10.9
12,COc1ccc(-n2c(-c3ccc(Br)cc3)c[n+]3c2SC(C)C3)cc1.[Br-] (centres unmarked),-26
13,CC1CN(c2nn3c(=O)c4ccccc4nc3c3ccccc23)CC(C)O1 (centres unmarked),-0.465
14,O=C(NO)c1ccc(C(=O)N(C2CCCCC2)C2CCCCC2)cc1,3.06
15,Fc1ccc(N/N=C/c2ccc(N3CCOCC3)cc2)c(F)c1,9.29
16,O=c1[nH]c2ccccc2n1CCCN1CCC(n2c(=O)[nH]c3cc(Cl)ccc32)CC1,-46.8
17,CCOC(=O)C1(CC2CCCCO2)CCN(Cc2c(C)cc(C)cc2-n2cccn2)CC1 (centres unmarked),-84.1
18,CCOC(=O)c1c(NC(=O)CN2CCCCC2)sc2c1CCN(C(=O)OCC)C2,2.11
19,CCOC(=O)C1(Cc2cccc(OC)c2)CCN(Cc2cc(OC)ccc2OC)CC1,-7.48
20,c1ccc(Cn2c(CNc3nc4ccccc4n3CCN3CCCCC3)nc3ccccc32)cc1,-5.91
21,CCc1ccc(NC(=O)Nc2cc(C(=O)O)ccc2N2CC3CC(C2)c2cccc(=O)n2C3)cc1 (centres unmarked),19.5
22,CCOC(=O)C1(CCOc2ccccc2)CCN(Cc2ccncc2)CC1,-23.5

row,SMILES,"hERG current change (%, negative = inhibition) at 1uM [%]"
1,CSCCC(NC(=O)c1ccco1)C(=O)N1CC=C(c2ccccc2)CC1 (centres unmarked),-1.93
2,O=C(COc1ccccc1)Nc1c(C(=O)N2CCC(N3CCCCC3)CC2)oc2ccccc12,-9.1
3,COc1ccc(CNC(=O)c2cc3c(=O)n4cccc(C)c4nc3n(CC3CCCO3)c2=N)cc1 (centres unmarked),-83.8
4,Oc1ccccc1-[n+]1c(-c2ccccc2)cc(-c2ccccc2)cc1-c1ccccc1.[O-][Cl+3]([O-])([O-])[O-],-40.5
5,O=C(CN1CCN(c2ccc(Cl)cc2)CC1)Nc1ccc(F)c(F)c1,-1.8
6,Cc1cc2oc(=O)cc(CN3CCN(C/C=C/c4ccccc4)CC3)c2cc1O,-67.8
7,CCCCN(C)CCCNC(=O)c1cn(C)c2ccc(S(=O)(=O)N(C)C3CCCCC3)cc2c1=O,-45.6
8,CC(C)Cc1ccc(CN2CCCC(NC(=O)c3ccoc3)C2)cc1 (centres unmarked),-7.26
9,OCCOCCn1c(C2CCCN2c2nc(-c3ccc(F)cc3)cs2)nc2cc(C(F)(F)F)ccc21 (centres unmarked),-73.2
10,Cc1ccc(OCC(O)Cn2c(=N)n(Cc3ccccc3)c3ccccc32)cc1.Cl (centres unmarked),-61
11,CCCCCn1c(=N)n(CC(O)COc2ccccc2OC)c2ccccc21 (centres unmarked),-82.8
12,COc1ccc(-c2nc3cc(C)ccn3c2NCC2CCCO2)cc1OC.Cl (centres unmarked),-55.3
13,c1ccc(CSc2ncnc3c2oc2ccccc23)cc1,9.56
14,COc1ccc(C(=O)NC2CCN(Cc3c(F)cccc3Cl)CC2)cc1OC,10.1
15,Cc1cc2oc(C(=O)N3CCN(CCc4ccccn4)CC3)c(C)c2cc1C,-6.88
16,Cc1ccc(Cl)c(OCC(=O)NC2CCN(Cc3ccccc3)CC2)c1,-93.9
17,O=C(O)C1CCCN1c1nc(-c2ccc(Cl)c(Cl)c2)cc(C(F)(F)F)n1 (centres unmarked),7.97
18,OCCC1CN(Cc2nc(-c3ccc(F)cc3)cs2)CCN1CCc1ccccc1 (centres unmarked),-69.3
19,Cc1ccc(NC(=O)C(c2ccccc2)N2CCN(CC(=O)N3CCOCC3)CC2)cc1 (centres unmarked),-8.48
20,O=C(NCCc1cccc(Cl)c1)c1cc2ccccc2oc1=O,12.5
21,CNc1nnc(-c2ccc(C)cc2)c2ccccc12,-5.45
22,COCCCN(C)C1CCN(C(=O)Nc2ccc(F)cc2)CC1,-2.37

row,SMILES,"hERG current change (%, negative = inhibition) at 1uM [%]"
1,CCOc1ccc(N2C(=O)CC(N3CCN(C4CCc5ccccc5C4)CC3)C2=O)cc1 (centres unmarked),-65.5
2,O=C(NCCO)/C(=C/c1ccc(Br)cc1)NC(=O)c1cccs1,-8.3
3,CN(Cc1ccccc1)C(=O)C1CCN(S(=O)(=O)c2ccc(-n3cnnn3)cc2)CC1,-62
4,Cl.OC(COCC1COc2ccccc2O1)CN1CCN(c2ccc(F)cc2)CC1 (centres unmarked),-57.6
5,COc1ccc(CNCCc2ccc(Cl)cc2)cc1OCc1ccccc1,-52.2
6,O=C(N/C(=C/c1ccccc1)C(=O)N1CCOCC1)c1ccc([N+](=O)[O-])cc1,-19.6
7,CCNc1nnc(-c2ccc(C)cc2)o1,9.37
8,CC(C)=CCc1c(O)cc2c(c1O)C(=O)CC(c1ccccc1)O2 (centres unmarked),12.9
9,COc1cccc(NC(=O)CN(C)C(=O)c2ccccc2Sc2ccccc2C#N)c1,8.02
10,Cc1ccc2sc(NNC(=O)C3COc4ccccc4O3)nc2c1C (centres unmarked),9.9
11,CC1CCC(C(C)C)C(OC(=O)COC(=O)c2ccccc2N)C1 (centres unmarked),4.58
12,COc1cccc(CN2CCN(Cc3cc(OC)c(OC)cc3[N+](=O)[O-])CC2)c1.O=C(O)C(=O)O,-18.5
13,Cc1oc(-c2cccc(F)c2)nc1CN1CCCCC1CCn1cccn1 (centres unmarked),-40.1
14,COc1ccc(/C=C(/NC(=O)c2ccccc2)C(=O)N2CCCC2)cc1,6.1
15,COC(=O)c1nc[nH]c1C(=O)OC,18.4
16,O=C(CCN1CCN(S(=O)(=O)c2ccc(Cl)cc2)CC1)Nc1ccccc1F,4.11
17,CCOC(=O)C1(CCc2ccccc2)CCN(C2Cc3ccccc3C2)CC1,-18.7
18,CN1CCN(c2ccc([N+](=O)[O-])cc2NC(=O)c2ccccc2Cl)CC1,-75.6
19,NC(=O)C1(c2ccccc2)CCC(=O)N1c1ccccc1 (centres unmarked),14.8
20,COc1cc(/C=C2\C(=N)N3N=CSC3=NC2=O)ccc1OS(=O)(=O)c1ccccc1,6.08
21,CSc1ccc(CN2CCN(C(=O)c3ccncc3)CC2)cc1,-0.743
22,COc1ccccc1N1CCN(Cc2ccccc2)CC1.O=C(O)C(=O)O,6.85

row,SMILES,"hERG current change (%, negative = inhibition) at 1uM [%]"
1,COc1ccc(Cn2c(C)nc3ccc([N+](=O)[O-])cc3c2=O)cc1,5.96
2,Cc1cc(NC(=O)CSc2nc3c(c(=O)n2-c2ccc(Br)cc2)SCC3)no1,6.41
3,COc1ccc(NS(=O)(=O)c2ccc(O)c(C(=O)OCC(=O)N3CC(C)OC(C)C3)c2)cc1 (centres unmarked),12.3
4,O=C(Nc1ccnn1C1CCN(Cc2ccc(OC(F)F)cc2)CC1)C1CCCC1,-81.5
5,CCCc1nc2c(o1)CC(CC(C)SCC)CC2=O (centres unmarked),-11.3
6,O=C(Nc1cnccn1)c1ccncc1,-8.03
7,COc1cccc(CN2CCC(n3nccc3NC(=O)CCCc3ccccc3)CC2)c1O,-55.4
8,CS(=O)(=O)N1CCc2cc(-c3csc(NC(=O)Cc4cccs4)n3)ccc21,-5
9,CCOC(=O)C1(Cc2cccc(OC)c2)CCN(Cc2ccc(OC)c(O)c2)CC1,-16.9
10,O=C(CSc1nc(C2CC2)n(-c2ccccc2)n1)NCc1ccco1,-3.27
11,CC1(C)CC2(CC(c3ccccc3)Oc3cc(O)ccc32)NC(=O)N1 (centres unmarked),10.8
12,O=C(c1cc2c(ccc3ccccc32)o1)N1CCCCC1,14.4
13,Cc1[nH]c(C)c(S(=O)(=O)NCCc2ccc(S(N)(=O)=O)cc2)c1C(=O)N1CCCC1,12.3
14,CSCCC(NC(=O)c1ccc(Cl)cc1)C(=O)OCC(=O)Nc1ccc(C#N)cc1 (centres unmarked),-1.39
15,Cc1oc(-c2cccc(Cl)c2)nc1CN1CCC(C(=O)NCc2cccnc2)CC1,-13
16,O=C(Nc1ccnn1C1CCN(C/C=C/c2ccccc2)CC1)c1ccccc1Cl,-92.1
17,Cc1oc(-c2ccc(Cl)cc2)nc1CN1CCCC(C(=O)NC2CC2)C1 (centres unmarked),-18.2
18,COc1cc(C(=O)O)ccc1OCc1ccncc1,14.1
19,O=C(c1ccc2c(c1)OCO2)C1CCCN(Cc2cc(F)ccc2-n2cccn2)C1 (centres unmarked),-78.2
20,O=C(Nc1ccc(C(=O)O)cc1)/C(=C\c1ccc2c(c1)OCO2)NC(=O)c1ccco1,19.4

# Reference: article PMC4336329 (PLoS ONE, 2015)
